The source of these data is PubChem BioAssay (NCI).

Compounds without any hit were thinned out: in the full panel of roughly 83,000, 20% have a hit.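 Cell lines were cultured in 96-well plates, exposed to a single compound concentration, and assessed for percent growth 48 hours later.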 Unmarked numbers belong to inactive results. The source made the active and inactive calls. Rule for the calls: active = growth percent below 10; inactive = the rest.

Holding throughout (assay): NCI-60 one-dose screen, 48 h (100 = growth as untreated, 0 = no growth, -100 = all killed)
What all share (conditions): 10 µM unless noted

The test system of assay [1] is SR leukemia.
The subject of assay [2] is RPMI-8226 leukemia.
Assay [3] relates to OVCAR-8 ovarian.
The test system of assay [4] is OVCAR-5 ovarian.
The test system of assay [5] is OVCAR-4 ovarian.
Assay [6] has as its system SK-OV-3 ovarian.
Assay [7] concerns IGROV1 ovarian.
Assay [8] has as its system HS 578T breast.
In assay [9] the test system is NCI/ADR-RES ovarian.
The test system of assay [10] is OVCAR-3 ovarian.

Take `Cc1cc2nc3c4cc(C#N)ccc4n(CCN(C)C)c3nc2cc1C`: the growth is 0.51% (active) in assay [1]; -17.7% (active) in assay [2]; -33.2% (active) in [3]; 6.4% (active) in assay [4]; 0.732% (active) in [5]; -4.4% (active) in [6]. For the same compound, the growth in assay [7] is -1.99% (active); in assay [8] it was -15% (active); in assay [9], 5.29% (active).

As to `CN1CCN(c2ccc(Nc3nc(NCCCNS(=O)(=O)c4ccc(Cl)cc4)c4sccc4n3)cc2)CC1`, the growth in assay [1] is 5.77% (active); in [2], 4.97% (active); in [3], 17%; in assay [4], 39.5%; in [5] it was -0.0486% (active); in assay [6], 54.1%. In addition, the growth is -6.9% (active) in assay [10], 20.2% in [8] and 47.7% in assay [9].

With `O=C1Nc2ccc(F)cc2/C1=C\C(=O)c1ccc(NS(=O)(=O)c2ccccc2)cc1`, the growth is 9.42% (active) in assay [1]; 67.6% in [2]; 91.1% in [3]; 107% in assay [4]; 93.2% in assay [5]; 112% in assay [6]. The growth in assay [8] was 110%; in assay [9], 96.7%.

As for `c1ccc(-c2cn3c(-c4c[nH]c5ccccc45)csc3n2)cc1`, the growth is 61.7% in assay [1]; 31.2% in [2]; 65.5% in assay [3]; 87.8% in assay [4]; 61.9% in assay [5]; 87.3% in assay [6]. The growth is 68.9% in [8] and 91.8% in assay [9].

With `Cn1cc(-c2nn3cc(-c4ccncc4)nc3s2)c2cc(Br)ccc21`, the growth is 8.33% (active) in [1]; 15.2% in assay [2]; 28.8% in [3]; 73.8% in [4]; 75.7% in assay [5]; 87.6% in assay [6]. The growth in [7] was 33.4%; in assay [8], 54.3%; in assay [9] it was 42.8%.

As to `C#CCOc1ccc(/C=N/Nc2nc(-c3ccc(OC)cc3)cs2)cc1`, the growth was 47% in assay [1]; 53.3% in assay [2]; 84.9% in assay [3]; 104% in assay [4]; 53.1% in assay [5]; 99.6% in assay [6]. In addition, the growth is 94% in [8] and 89.6% in [9].

On to `O=C(CCCCCCNC(=O)c1csc(Br)n1)NO`, for which the growth in [1] is 23.9%; in assay [2], 2.81% (active); in assay [3], 23.5%; in assay [4] it was 20.2%; in assay [5], 69.6%; in assay [6] it was 56.3%. Also, the growth in assay [7] was 36.4%; in [8], 58.3%; in [9], 9.08% (active).

Take `Oc1[nH]c2ccc(Cl)cc2c1N=Nc1nc(N=Nc2c(O)[nH]c3ccc(Cl)cc23)nc(N2CCCCC2)n1`: the growth in assay [1] was 24.5%; in assay [2], 57%; in [3] it was 25.9%; in [4] it was 38.2%; in assay [5] it was 42.2%; in assay [6], 94.5%. In addition, the growth in [10] is 76.9%; in [8], 36.2%; in assay [9], 101%.

With `CC(C)C(/C=C/c1[nH]ncc1-c1cc(Cl)ccc1O)N1CCOCC1` (stereo unspecified), the growth in assay [1] is 87.9%; in assay [2] it was 94.5%; in assay [3], 91.9%; in assay [4] it was 99.4%; in [5], 94.3%; in assay [6] it was 92.8%. The growth in assay [8] was 83.8%; in assay [9] it was 88.1%.

Regarding `CCc1cccc2c3c(sc12)C(c1ccc(F)cc1)C(C#N)=C(/N=C/c1ccc(Cl)cc1)O3` (stereo unspecified), the growth in assay [1] is 18.8%; in assay [2], 21.5%; in assay [3], 13.6%; in assay [4] it was 29.1%; in assay [5], 80.6%; in assay [6], 42.6%. Besides, the growth in assay [7] is 29.9%; in assay [8] it was -1.77% (active); in assay [9], 7.87% (active).

Turning to `CCCCSC1=C(Cl)CN(c2ccc(Cl)cc2)C1=O`, the growth in [1] is 34.3%; in assay [2] it was 31.7%; in [3], 99.1%; in assay [4] it was 104%; in assay [5], 104%; in assay [6] it was 110%. Besides, the growth was 107% in assay [8] and 103% in assay [9].

Take `Cn1cc(-c2cc3ncnc(Nc4ccc(NC(=O)Nc5cc(C(C)(C)C)on5)cc4)c3s2)cn1`: the growth in assay [1] is 22.3%; in [2] it was 5.73% (active); in [3] it was 44.2%; in assay [4], 30.4%; in assay [5], 41%; in [6], 20.4%. The growth is 54.9% in assay [10], 14.9% in [8] and 61.6% in [9].

`N#C/C(=C\c1ccc(-c2ccc(Cl)c(Cl)c2)o1)C(=O)Nc1ncc(Cc2ccc(Cl)cc2)s1`: the growth in assay [1] is 16%; in assay [2], 67.4%; in [3], 19.9%; in assay [4], 45.7%; in assay [5], -15.1% (active); in [6], 81.2%. Besides, the values for the growth in assay [7], in assay [8] and in assay [9] were 26.2%, -7.83% (active) and 32.7%, respectively.

As to `COc1ccc(-c2cnc(NC(=O)CCCCCCNC(=O)C(O)(O)C(F)(F)F)s2)cc1`, the growth in assay [1] is 13.2%; in [2] it was 14%; in assay [3], -3.57% (active); in assay [4] it was 4.6% (active); in [5], -9.83% (active); in assay [6] it was -19.3% (active). Moreover, the growth in assay [10] was -50.6% (active); in assay [8], 9.86% (active); in assay [9], -2.38% (active).
